Shown are actives, neighbours in structure and some others; about 20% of the full set was active somewhere.
Pf growth 48h: Primary qHTS for delayed death inhibitors of the malarial parasite plastid, 48 hour incubation | P. falciparum luciferase growth in erythrocytes, 48 h | Potency, µM (titrated, usually from 28.7 µM), inactives show top-dose activity change, negative = inhibition, usual class: inhibitors | 5.9% of 310,000 active | AID 504832, 2011; also: potency is read from the fitted curve at half-maximal effect; % is scaled to controls: 0 for no effect and ±100 for the full control effect
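A one-generation exposure of luciferase-tagged malaria parasites in RPMI 1640/Albumax erythrocyte culture, 37 C and 5% CO2. Inhibition is inferred from decreased luminescence after adding detection reagent.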
CHX counter: Cycloheximide Counterscreen for Small Molecule Inhibitors of Shiga Toxin; max response, %; AID 2314, 2010; cell reporter, cycloheximide protein synthesis inhibition counterscreen; 12% of 300,000 active; in the data active = max response mostly above about 13%, no sharp cut-off; inactive = mostly below about 14%; also: read at 38.3 µM for the half of the compounds with a filed dose; 0% is about no effect
Shiga toxin inh: A qHTS for Small Molecule Inhibitors of Shiga Toxin | Vero cells, Shiga toxin protein synthesis inhibition reporter | inhibition, % at 38.7 µM | 9.2% of 290,000 active | AID 2315, 2010; in the data active = inhibition mostly above about 28%, no sharp cut-off; inactive = mostly below about 43%; also: 0% is about no effect
HCMV inh: qHTS Assay for inhibitors of the human cytomegalovirus (HCMV); HFF cells, HCMV-luciferase reporter, 72 h; hits give low values; activity change, negative = inhibition, % at 57.5 µM; 4.5% of 410,000 active; AID 1259415, 2018; in the data active = activity change below about -60%; inconclusive = no clear call, values can overlap the other calls; inactive = above about -39%; also: % is scaled to controls: 0 for no effect and ±100 for the full control effect
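HFF cells seeded 16 h at 37C, treated with compounds, infected with luciferase-reporter HCMV at MOI 1 PFU/cell; luciferase read at 72 h post infection, normalized to buffer-only and Salinomycin controls.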
Pf growth 96h: Primary qHTS for delayed death inhibitors of the malarial parasite plastid, 96 hour incubation; P. falciparum luciferase reporter growth, 96 h; Potency, µM (top dose mostly 28.7 µM), for the others: top-dose activity change, negative = inhibition, most hits filed as inhibitors; 6.9% of 320,000 active; AID 504834, 2011; also: potency is read from the fitted curve at half-maximal effect; % is scaled to controls: 0 for no effect and ±100 for the full control effect
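Delayed-death screen, second-generation endpoint: infected erythrocytes, 2% hematocrit, 0.05% parasitemia final; 96 hours at 37 C, 5% CO2; luciferase detection reagent; luminescence decrease equals reduced growth.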
* hit, by the source's call; ? = inconclusive; nt = not tested or not shown; ! = a repeat was not active. Unless noted, calls follow the shape of the dose curve; as a rule, active = well fitted inhibition curve with a large enough effect; inconclusive = small, poorly fitted or top-dose-only effect, or another doubt; inactive = no such curve, though single readings can be large or run the other way.

SMILES	Pf growth 48h	CHX counter	Shiga toxin inh	HCMV inh	Pf growth 96h
Cc1ccc2nc(-c3ccccn3)cc(C(=O)N3CCN(c4ncccn4)CC3)c2c1	22%	-2	-3	-3	2.6µM*
O=C(CN1CCCC1)Nc1ccc(NC(=O)Nc2ccccc2Cl)cc1	0%	25*	50	53	?
COC(=O)Nc1ccc(S(=O)(=O)N2CCC(C(=O)NCc3ccc4c(c3)OCO4)CC2)cc1	nt	nt	nt	27	nt
Cc1cccc(NCC(=O)N/N=C\c2cccc(Oc3ccccc3)c2)c1	-23%	4	16	-67*	-8%
Cc1cc(C)cc(-n2c(C)cc(/C=N/NC(=O)c3ccncc3)c2C)c1	?	7	18	1	?
Cc1c(CCC(=O)NCCCn2ccnc2)c(=O)oc2cc3oc4c(c3cc12)CCCC4	10µM*	11	20	?	?
CCCCCCOC(=O)c1ccc(OC(=O)c2cccnc2)cc1	nt	32*	58*	nt	94%
COc1ccc(N2CC(O)=C(c3nc(-c4ccc(F)cc4)cs3)C2=N)cc1	-10%	-4	4	-26	?
CCN(CC)Cc1ccc(NC(=O)c2sc3cc(Cl)ccc3c2Cl)cc1	?	-1	16	-104*	?
O=S(=O)(N[C@H](CO)c1ccccc1)c1ccc(Br)cc1F	nt	nt	nt	10	nt
COc1ccc(Oc2coc3cc(OC(=O)c4cccs4)ccc3c2=O)cc1	54%	7	-5	-9	4.1µM*
COc1cc2nc(/C=C/c3cc(OC)c(OC)c(OC)c3)sc2cc1SC	2.6µM*	-4	-6	-32	-102%
COc1ccc(N(CC(=O)NCCC2=CCCCC2)S(=O)(=O)c2c(C)[nH]c(=O)[nH]c2=O)cc1	-13%	-1	3	-13	-5%
N#Cc1ccc(C(=O)N2CCC3CC2c2cc(-c4ccccc4)ccc23)cc1 (stereo not given)	nt	nt	nt	7	nt
CCCc1c(NC(=O)Nc2ccc(F)cc2)cnn1-c1ccc(Cl)cc1	6.6µM*	1	-13	-81*	?
CCCCc1ccc(NC(=O)CSc2nc3ccccc3nc2N2CCCCC2)cc1	nt	nt	nt	-6	nt
CC(=O)NNC(=S)NC(=O)C(c1ccccc1)c1ccccc1	2.1µM*	-1	-4	?	?
COc1ccc(CNC(=O)c2cc(S(=O)(=O)N3CCCCC3)ccc2Cl)cc1OC	nt	nt	nt	-64*	nt
CC(C)C[C@H](NC(=O)c1[nH]cnc1C(=O)N[C@@H](C)c1ccccc1)C(=O)OCc1ccccc1	8.3µM*	8	2	nt	5.9µM*
COC(=O)c1ccccc1S(=O)(=O)NCc1nc2nc(C)cc(C)n2n1	37%	1	10	43	13µM*
CCOC(=O)c1c(CSC(=N)N)n(-c2ccccc2)c2cc(Br)c(OC(C)=O)cc12	2.9µM*	-2	-13	?	2.1µM*
Cc1ccc2nc(Nc3ccc(C)c(Cl)c3)c3nncn3c2c1	?	-1	16	15	25%
CCCCOc1ccc(-c2nnn(CCC(=O)N3CCOCC3)n2)cc1	67%	36*	78*	-8	9.3µM*
O=C(N/N=C\c1ccc(Sc2ccccn2)o1)c1cccc(F)c1	-5%	18*	62	0	22%
CCOC(=O)c1sc(NC(=O)CN2CCCC2)c(C(=O)OCC)c1C	8%	-3	-5	-15	134%
SMILES	Pf growth 48h	CHX counter	Shiga toxin inh	HCMV inh	Pf growth 96h
CCCCOc1cccc(NC(=O)CSc2nccn2C)c1	20%	8.8*	37	-5	-13%
CCC[C@H]1[C@@H](NC(=O)Nc2ccc(C(F)(F)F)cc2)CC[C@@]23CCCN2C(=O)CCC[C@@H]13	nt	nt	nt	-5	nt
O=C(CSc1nc2ccccc2[nH]1)c1ccco1	82%	28*	106*	41	39%
COC(=O)c1cn(CCOc2ccc(C)cc2)c2ccccc12	nt	2	-6	-13	?
Cc1ccc(C)n1-c1ccc(C(=O)NN)s1	?	26*	26*	92	?
CC(=O)c1ccc(N2CCN(C(=O)Nc3ccc(C(C)C)cc3)CC2)cc1	?	8	38	-82*	1%
COc1ccc(CCN(C)C(=O)c2ccc(S(=O)(=O)Nc3ccccc3F)cc2)cc1OC	nt	nt	nt	18	nt
COC(=O)c1ccc(NC(=O)CC2C(=O)N(c3cccc(OC)c3)C(=O)N2C(C)C)cc1 (stereo not given)	nt	nt	nt	13	nt
Cc1ccc(C(=O)Nc2ccc(-c3csc(C)n3)cc2)cc1	418%	35*	118*	?	288%
COc1ccc2c(c1OC)C(=O)N(c1ccccn1)C2	183%	52*	139*	169	127%
CCOc1ccc(S(=O)(=O)NCCC(=O)N2CCCC(C)C2)cc1 (stereo not given)	13%	nt	nt	-18	4%
COc1ccccc1-n1nc(C(=O)O)c2ccccc2c1=O	1%	-2	-3	?	?
COCCCNC(=O)c1ccc(-c2nc3ccccc3nc2-c2ccccc2)cc1	nt	nt	nt	24	nt
COc1ccc(Cl)cc1C(=O)Nc1nc2ccc(S(C)(=O)=O)cc2s1	85%	20	28	nt	?
COc1ccc(S(=O)(=O)N2CCN(c3ccccc3)CC2)cc1C(=O)N1CCCC1	?	-3	-4	-7	5%
Cc1nc(NC2=NCN(Cc3ccccc3)CN2)nc2ccccc12	?	1	-9	nt	-14%
CC(C)(C)NC[C@H](O)COc1nsnc1N1CCOCC1	2.4µM*!	-4	-9	46	0.67µM*!
COc1ccc(C(=O)NC(C)c2nc3ccccc3n2C)cc1OC (stereo not given)	-1%	4	3	10	-7%
COc1ccccc1CCNC(=O)C(=O)Nc1cc2c3c(c1)C(C)C(=O)N3CCC2 (stereo not given)	13µM*	nt	nt	8	?
O=C(Cn1cnc2ccccc21)N/N=C/c1ccccn1	1%	-1	-7	74	37%
CC1=CC(C)(C)NC(=S)N1CCO	nt	nt	nt	-16	nt
COc1cc(C)ccc1OCc1cc(C(=O)N2CCCCCC2)no1	-19%	30*	64*	66	54%
CNc1nc(-c2ccc(Cl)cc2)cs1	83%	27*	76*	1	18%
Cc1ccc(C)c(C(=O)OCC(=O)N(C)c2ccccc2)c1	-24%	10	8	?	-8%
CCCCn1nc2cc(C(=O)NCCc3cccs3)ccc2c1OCC	?	11	38	16	?
O=C(Cn1nnc(-c2cccc(C(F)(F)F)c2)n1)N1CCOCC1	13%	2	-4	16	27%
CCOc1ncccc1C(=O)OCc1ccc(C#N)cc1	15%	1	-10	11	0%

Bioassay records from PubChem BioAssay.
